Measurements reported in ChEMBL document CHEMBL4513146, “CO-ADD screening of Karazin Kharkiv National University (Ukraine) compounds”.
Results with a measured potency or affinity are listed apart.

Columns and labels:
Klebsiella pneumoniae = conditions: Concentration 32 ug.mL-1;; ASSAY_TEST Inhibition of Bacterial Growth; detection method Absorption (OD600); MEDIA CAMHB; plate type 384well; NBS; CORNING #3640; time 18 hr
Candida albicans = conditions: Concentration 32 ug.mL-1; ASSAY_TEST Inhibition of Fungal Growth; detection method Absorption (OD530)
Cryptococcus neoformans = conditions: Concentration 32 ug.mL-1; ASSAY_TEST Inhibition of Fungal Growth; detection method Resazurin; Absorption (OD600-OD570); plate type 384well; NBS; CORNING #3640

Compound	Inhibition (Klebsiella pneumoniae) [%]	Inhibition (Candida albicans) [%]	Inhibition (Cryptococcus neoformans) [%]
CC(C)(C)S(=O)(=O)c1ccc2nn(CC(=O)Nc3ccc(Br)cc3)c(=O)n2n1	6.53	2.28	-17.49
COc1cc(NC(=O)Cn2nc3n(CCc4ccccc4)c(=O)c4ccccc4n3c2=O)cc(OC)c1	10.27	12	-22.83
CCOc1ccc(-n2ccn3c(SCC(=O)NCc4cccc(OC)c4OC)nnc3c2=O)cc1	14.82	1.5	-8.08
CCc1nnc2c(SCC(=O)Nc3ccc(C)cc3Br)nc3ccccc3n12	6.8	1.54	-14.73
Cc1c(Cl)cccc1-n1ccn2c(=O)n(Cc3cccc(F)c3)nc2c1=O	6.93	10.08	-17.54
NC(=O)C1CCN(C(=O)CCc2nnc3c(N4CCCCC4)nc4ccccc4n23)CC1	15.2	1.8	-5.85
CCOC(=O)c1ccc(NC(=O)Cn2nc3c4cc(-c5ccc(C)cc5)nn4ccn3c2=O)cc1	-1.86	7.19	-28.56
O=C(CSc1nc2ccccc2n2c(-c3ccccc3)nnc12)Nc1ccc(Br)cc1	12.64	10.16	-26.76
COc1cccc(NC(=O)Cn2nc3c(N4CCCC4)nccn3c2=O)c1	8.57	2.47	-12.87
CCc1ccc(N(Cc2ccc(C)cc2)S(=O)(=O)c2cccn3c(C)nnc23)cc1	3.2	0.84	-6.65
Cc1cccc(CN(c2ccc(Cl)cc2)S(=O)(=O)c2cccn3c(C)nnc23)c1	9.48	1.95	-9.68
Cc1nnc2ccc(S(=O)(=O)N(Cc3ccccc3)c3ccc(F)cc3)cn12	4.54	1.53	-1.68
COc1ccc(C(=O)CSc2nnc3c(=O)n(-c4ccccc4)ccn23)cc1OC	-1.19	25.44	-8.66
COc1ccccc1-n1ccn2c(SCC(=O)Nc3ccc(C)cc3C)nnc2c1=O	11.64	2.45	-10.8
Cc1cc(C)c(NC(=O)Cn2nc3c(Sc4cccc(F)c4)nccn3c2=O)c(C)c1	9.01	0.95	-7.48
CCOc1ccccc1NC(=O)Cn1nc2c3cc(-c4ccc(Cl)cc4)nn3ccn2c1=O	12.1	2.9	-13.93
COc1ccc(CNC(=O)Cn2nc3c(N4CCOCC4)nccn3c2=O)cc1	16.6	6.15	-8.83

Compound	Inhibition (Klebsiella pneumoniae) [%]	Inhibition (Candida albicans) [%]	Inhibition (Cryptococcus neoformans) [%]
O=C(Cn1nc2ccc(Sc3cccc(F)c3)nn2c1=O)Nc1cccc(Cl)c1	-3.42	11.97	-3.34
Cc1ccc(Oc2nccn3c(=O)n(CC(=O)N4CCN(c5ccccc5F)CC4)nc23)cc1	13.64	-0.66	-23.01
CCCCOc1ccc(-c2cc3c4nnc(SCC(=O)NCc5ccccc5)n4ccn3n2)cc1	-0.43	3.39	-8.72
O=C(CSc1nc2ccccc2n2cnnc12)N1CCN(c2ccc(F)cc2)CC1	8.82	1.33	6.24
O=C(Cn1nc2ccc(SCc3ccc(Cl)cc3)nn2c1=O)NC1CCCCC1	3.63	3.05	-27.33
Cc1ccc(-n2ccn3c(SCC(=O)N4CCN(c5ccc(F)cc5)CC4)nnc3c2=O)cc1C	1.76	0.36	-5.04
CCOc1ccc(-n2ccn3c(SCC(=O)c4ccc(C)cc4)nnc3c2=O)cc1	10.63	1.13	-5.35
CC(C)c1ccc(NC(=O)CSc2nnc3c(=O)n(-c4ccccc4)ccn23)cc1	7.22	-0.59	-12.85
O=C(Cn1nc2c(Sc3ccccc3)nccn2c1=O)Nc1cccc(Cl)c1F	13.46	0.76	-9.38
O=C(Cn1nc2ccc(-c3ccccc3)nn2c1=O)N1CCN(c2ccc(F)cc2)CC1	3.94	-0.37	-5.73
CC(C)c1nnc2c(=O)n(CC(=O)Nc3cc(Cl)ccc3Cl)c3ccccc3n12	7.9	3.43	-8.45
COc1cccc(-n2ccn3c(SCC(=O)Nc4ccc(C(C)C)cc4)nnc3c2=O)c1	-7.28	18.36	-10.59
Cc1oc(-c2ccc(OC(C)C)cc2)nc1CSc1nc2ccccc2n2c(C(C)C)nnc12	-1.3	23.86	-18.35
COc1cccc(CN(c2ccc(F)c(F)c2)S(=O)(=O)c2ccc3nncn3c2)c1	0.45	4.56	-8.9
COc1cccc(CN(c2ccc(F)c(F)c2)S(=O)(=O)c2cccn3c(C)nnc23)c1	13.94	-0.28	-8.71
CC(C)Cn1c(=O)c2sccc2n2c(=O)n(Cc3ccc(N4CCCC4=O)cc3)nc12	9.72	1.08	-27.68
